Consider 86 compounds from PubChem BioAssay AID1159602 (The Scripps Research Institute Molecular Screening Center, 2016).

Structures are written as SMILES. The whole screen tested about 22,000 compounds, of which about 220 (1%) were called active. The sample holds actives, similar compounds and a random draw of the others, so the mix is not that of the screen. No stated cut-off is given here; in the data, active means inhibition above about 35%; inactive means the rest.

The target of the assay is Mitogen-activated protein kinase kinase kinase 5 (Homo sapiens) (UniProt Q99683). Nature of the assay: ASK1 kinase inhibitors, primary screen, biochemical, AlphaScreen (AID 1159602).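 Further: 0% = median of compound wells and 100% = no enzyme.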 The note with it: AlphaScreen MKK6 phosphorylation by ASK1, luminescence; at 7.44 µM; hits give high values.
Sequence of Mitogen-activated protein kinase kinase kinase 5 (Homo sapiens) (Q99683 whole entry, looked up): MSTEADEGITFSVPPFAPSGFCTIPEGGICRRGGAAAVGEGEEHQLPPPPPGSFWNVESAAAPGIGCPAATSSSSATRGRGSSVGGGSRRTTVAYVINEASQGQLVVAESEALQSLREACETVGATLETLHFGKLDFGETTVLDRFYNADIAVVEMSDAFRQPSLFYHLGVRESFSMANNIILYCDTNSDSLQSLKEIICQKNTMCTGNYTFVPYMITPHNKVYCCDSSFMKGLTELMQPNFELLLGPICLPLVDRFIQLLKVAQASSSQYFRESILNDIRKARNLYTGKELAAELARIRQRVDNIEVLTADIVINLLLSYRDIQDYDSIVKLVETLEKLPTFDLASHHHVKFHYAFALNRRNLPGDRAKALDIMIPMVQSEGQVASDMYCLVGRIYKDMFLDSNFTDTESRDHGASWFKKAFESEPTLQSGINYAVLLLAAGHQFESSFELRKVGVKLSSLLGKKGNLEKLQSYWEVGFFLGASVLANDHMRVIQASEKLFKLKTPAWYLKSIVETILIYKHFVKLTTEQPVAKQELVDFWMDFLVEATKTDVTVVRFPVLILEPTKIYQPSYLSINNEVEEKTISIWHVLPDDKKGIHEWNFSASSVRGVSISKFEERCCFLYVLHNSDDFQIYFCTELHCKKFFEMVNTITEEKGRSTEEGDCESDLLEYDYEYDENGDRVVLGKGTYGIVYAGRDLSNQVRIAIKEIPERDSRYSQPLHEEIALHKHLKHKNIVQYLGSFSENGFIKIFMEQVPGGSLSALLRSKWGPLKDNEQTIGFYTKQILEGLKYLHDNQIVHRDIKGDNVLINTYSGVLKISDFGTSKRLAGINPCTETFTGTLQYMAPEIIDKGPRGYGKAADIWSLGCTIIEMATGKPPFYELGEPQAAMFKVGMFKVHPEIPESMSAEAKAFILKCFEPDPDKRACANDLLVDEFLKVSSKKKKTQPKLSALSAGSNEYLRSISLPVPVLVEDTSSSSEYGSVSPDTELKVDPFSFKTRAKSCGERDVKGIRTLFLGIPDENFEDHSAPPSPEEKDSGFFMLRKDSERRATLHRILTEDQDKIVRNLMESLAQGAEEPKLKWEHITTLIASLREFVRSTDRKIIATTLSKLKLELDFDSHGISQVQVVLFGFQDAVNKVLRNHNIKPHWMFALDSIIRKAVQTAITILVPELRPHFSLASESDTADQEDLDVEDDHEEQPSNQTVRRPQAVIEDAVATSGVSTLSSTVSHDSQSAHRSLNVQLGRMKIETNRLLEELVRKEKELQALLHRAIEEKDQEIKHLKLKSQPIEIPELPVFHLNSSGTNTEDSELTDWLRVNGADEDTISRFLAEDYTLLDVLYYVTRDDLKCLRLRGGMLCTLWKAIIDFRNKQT
The term inhibition denotes the relative decrease from the control value, in per cent. As to `O=C(NC1CC1)c1ccc(-c2ccc(C(=O)NCc3cccc(C(F)(F)F)c3)s2)cc1`, the inhibition was 4.99% (inactive). As for `CCCNC(=O)c1cncc(-c2ccccc2)c1`, the inhibition was -0.96% (inactive). Next, `Nc1nc(Nc2ccc(N3CCOCC3)cc2)cc(-c2ccc3[nH]ccc3c2)n1`: 41.8% (active). `COc1cc(Nc2ncnc3c2nc(N2CCN(Cc4ccc5c(c4)OCO5)CC2)n3C(C)C)cc(OC)c1OC`: the inhibition was 10.6% (inactive). Next, `CC(C)n1cnc2c(Nc3ccc(N4CCOCC4)cc3)nc(Nc3ccncc3)nc21`: 4.78% (inactive). Next, `c1ccc(CN2CCC(Nc3nc(-c4csc5ccccc45)nc4c3ncn4C3CCCCC3)CC2)cc1`: -20.4% (inactive). `O=C1CCCN1CCCNc1nc(N2CCN(Cc3ccc4c(c3)OCO4)CC2)nc2c1ncn2-c1ccccc1`: the inhibition was 14.4% (inactive). Next, `CC(C)(C)OC(=O)N1CCC(CC(=O)Nc2ccnn2-c2cccc(C(=O)Nc3ccc(N4CCOCC4)cc3)c2)CC1`: 7.81% (inactive). Next, `CC(=O)Nc1ccc(Nc2ncnc3c2nc(NCCN2CCOCC2)n3C(C)C)cc1`: -3.14% (inactive). Then `COc1cc2nc(Nc3ccc4ncccc4c3)nc(Nc3ccc(NC(C)=O)cc3)c2cc1OC`, with 35.6% (active); and `O=C1CCCN1CCCNc1nccc(NC2CCN(Cc3ccccc3)CC2)n1`, with -6.87% (inactive); and `c1ccc(CN2CCC(Nc3nc(Nc4ccc(N5CCOCC5)cc4)c4ncn(C5CCCCC5)c4n3)CC2)cc1`, with 22.4% (inactive). In the case of `Cc1nn(C)c(C)c1-c1nc(C(=O)NCCc2ccc(O)cc2)cs1`, the inhibition is 4.91% (inactive). Then `Cc1cnc(Nc2ccc(N3CCOCC3)cc2)nc1NCc1cccc(C(F)(F)F)c1`, with 41.4% (active). As to `c1ccc(-c2ncn[nH]2)c(Nc2ccnc(Nc3ccc(N4CCOCC4)cc3)c2)c1`, the inhibition was 37% (active). With `COc1ccc(CCNc2nc(-c3ccccc3)nc3c2ncn3CCN2CCCC2=O)cc1`, the inhibition was -23.4% (inactive). As to `Cc1cc(NC2CC2)nc(NCCCN2CCCC2=O)n1`, the inhibition was 7.09% (inactive). Next, `c1ccc(CCNc2nccc(Nc3ccncn3)n2)cc1`: 1.01% (inactive); `CC(C)N(CCNC(=O)c1ccnc(Nc2ccc(C(F)(F)F)cc2)c1)C(C)C`: 7.8% (inactive). Next, `FC(F)(F)c1cccc(CNc2nc(N3CCOCC3)nc3c2ncn3-c2ccsc2)c1`: 8.31% (inactive).

Consider `CCN(CC)c1nc(NCCCN2CCCC2=O)nc(N2CCC(N3CCOCC3)CC2)n1`, for which the inhibition was 2.42% (inactive).

`COc1ccc(CCNc2cc(C)nc(Nc3cccc(N(C)C)c3)n2)cc1`: the inhibition was 70.9% (active). Then `Cc1cc(NCc2nc3ccccc3[nH]2)nc(N2CCOCC2)n1`, with -7.53% (inactive); and `Cc1cc(Nc2ccc3c(c2)OCO3)nc(Nc2cccc(N(C)C)c2)n1`, with 62.2% (active); and `Nc1nc(NCc2nc3ccccc3[nH]2)cc(N2CCN(Cc3ccc4c(c3)OCO4)CC2)n1`, with 1.22% (inactive).

`COc1cc2nc(NCc3ccc4c(c3)OCO4)nc(Nc3ccc(NC(C)=O)cc3)c2cc1OC`: the inhibition was 18.8% (inactive). Next, `Cc1cc(NCCO)nc(Nc2nccc3ccccc23)n1`: -10.4% (inactive); `CC(C)n1cnc2c(NC3CCN(Cc4ccccc4)CC3)nc(-c3ccc(N4CCOCC4)nc3)nc21`: 11% (inactive). Then `CCN(CC)CCNC(=O)c1ccc(Nc2cc(Nc3ccccc3C(=O)NC)c(C(F)(F)F)cn2)c(C)c1`, with -5.11% (inactive); and `FC(F)(F)c1ccc(Cn2cnc3c(NCc4cccc(C(F)(F)F)c4)nc(Nc4ccc(N5CCOCC5)cc4)nc32)cc1`, with 12.8% (inactive). Next, `CCCNc1nc(N2CCc3ccccc3C2)nc2c1ncn2-c1ccccc1`: 6.17% (inactive); `CC(C)[C@@H](O)C(=O)N1CCC[C@@H]1C(=O)Nc1ccc2[nH]ncc2c1`: 4.14% (inactive); `COc1cc(Nc2cc(C(=O)NCc3ccccc3)ccn2)cc(OC)c1OC`: 2.85% (inactive). On to `COc1cc2nc(N3CCN(c4ccccn4)CC3)nc(NCc3nc4ccccc4[nH]3)c2cc1OC`, for which the inhibition was -8.78% (inactive). In the case of `O=C(NCCN1CCOCC1)c1cccc(-n2ncc3cc(Nc4ccccc4F)ccc32)n1`, the inhibition was -7.35% (inactive). As to `CCNc1nc(NCCOc2ccccc2)c2ncn(Cc3ccc(C(F)(F)F)cc3)c2n1`, the inhibition was -5.64% (inactive). Then `NC(=O)c1ccc(-c2nc(NCCO)c3ncn(-c4ccsc4)c3n2)cc1`, with 0.26% (inactive). Next, `O=C(NCc1ccccc1)c1cnc(NCc2ccc3c(c2)OCO3)s1`: -19.1% (inactive); `COc1ccc(CCNC(=O)c2cccc(-c3ccc(C(N)=O)cc3)n2)cc1`: 0.41% (inactive); `CC(C)N(CCNc1nc(Nc2ccccc2)nc2c1ncn2C(C)C)C(C)C`: 6.04% (inactive). For the compound `O=C(NCCN1CCOCC1)c1ccc2nc(N3CCCC3CO)sc2c1` (stereo unspecified), the inhibition is 3.28% (inactive).

For the compound `CC(=O)Nc1ccc(Nc2cc(C)nc(NCc3ccc4c(c3)OCO4)n2)cc1`, the inhibition is 5.86% (inactive).

Consider `Cc1cnc(N2CCc3ccccc3C2)nc1NCCN(C(C)C)C(C)C`, for which the inhibition was -16.8% (inactive). Then `O=C(NCc1nc2ccccc2[nH]1)c1cc(N2CCCC2CO)nc2ccccc12` (stereo unspecified), with 7.25% (inactive); and `c1ccc(CN2CCC(Nc3nc(N4CCc5ccccc5C4)nc4c3ncn4-c3ccsc3)CC2)cc1`, with 9.04% (inactive); and `Cc1cnc(Nc2cnccn2)nc1NCc1cccnc1`, with -9.12% (inactive).

For the compound `Cn1c(C2COc3ccccc3O2)nc2ccc(-c3cn[nH]c3)cc21` (stereo unspecified), the inhibition is 8.71% (inactive).

For `Cc1cnc(Nc2ccc(N3CCOCC3)cc2)nc1Nc1ccccc1-c1ncn[nH]1`, the inhibition is -18% (inactive). Next, `CCCNc1nc(-c2cccc(C(C)=O)c2)nc2nc[nH]c12`: 6.62% (inactive); `Cc1noc(C)c1-c1cc(C(=O)NCc2cccc(C(F)(F)F)c2)ccn1`: 1.72% (inactive); `CC(C)n1cnc2c(NCc3ccccc3)nc(NC3CCC(O)CC3)nc21` (stereo unspecified): -16.8% (inactive). Then `COc1cc(NC(=O)[C@H](N)c2ccc(F)cc2)c(F)cc1-c1cn[nH]c1`, with 8.67% (inactive); and `Cc1cccc(CC(=O)Nc2cnn(-c3cccc(-c4nn[nH]n4)c3)c2)c1`, with 1.78% (inactive). Then `COc1nc(Nc2ccccc2)nc(-c2csc3ccccc23)n1`, with -2.87% (inactive); and `COc1ccc(CCNc2cc(-c3ccc(OC)cc3)nc(N)n2)cc1`, with -5.04% (inactive); and `Nc1cccc(-c2nc(NCCc3ccc(O)cc3)c3ncn(Cc4ccc(C(F)(F)F)cc4)c3n2)c1`, with 3.28% (inactive). With `CCN(CC)c1nc(NCc2nc3ccccc3[nH]2)nc(N2CCCC2CO)n1` (stereo unspecified), the inhibition is -6.32% (inactive). Take `CN(C)CCCNC(=O)c1ccc2c(c1)CC(c1nc3ccc(-c4ccnc(N)n4)cc3[nH]1)CO2` (stereo unspecified): the inhibition is 12.4% (inactive). `COc1ccc(CCNc2ncnc3nc(-c4ccc(C(N)=O)cc4)[nH]c23)cc1`: the inhibition was -0.94% (inactive). Turning to `CC(=O)c1cccc(-c2nc3ccc(C(=O)NC4CCN(Cc5ccccc5)CC4)cc3s2)c1`, the inhibition was -0.28% (inactive). Consider `Oc1ccc(CCNc2nc(Nc3ccccn3)nc3nc[nH]c23)cc1`, for which the inhibition is -9.99% (inactive). Regarding `CCN(CC)C(=O)C1CCCN(c2nccc(NCc3nc4ccccc4[nH]3)n2)C1` (stereo unspecified), the inhibition was 4.76% (inactive).

`CNC(=O)c1cc(F)ccc1Nc1cc(Nc2ccc3c(c2)CCC(=O)N3)ncc1C(F)(F)F`: the inhibition was 2.41% (inactive). On to `CN(C)c1cccc(Nc2nccc(Nc3ccccc3)n2)c1`, for which the inhibition was 13% (inactive). Next, `CC(=O)c1cccc(-c2nc3ccc(C(=O)NCCO)cc3s2)c1`: 0.91% (inactive); `NC(=O)c1ccc(-c2ncc(C(=O)NCCOc3ccccc3)s2)cc1`: -1.66% (inactive). Next, `Nc1cccc(-c2ccc(C(=O)NCc3nc4ccccc4[nH]3)s2)c1`: 7.11% (inactive).

In the case of `CCCNC(=O)c1csc(Nc2nc3ccccc3n2C)n1`, the inhibition is -7.28% (inactive). For `CC(C)n1cnc2c(NC3CCN(Cc4ccccc4)CC3)nc(NC3CCN(Cc4ccccc4)CC3)nc21`, the inhibition was 8.61% (inactive).

Turning to `CCNc1nc(C)cc(Nc2ccc(N3CCOCC3)cc2)n1`, the inhibition is 30.4% (inactive).

Take `c1ccc2c(c1)OCC(c1cnc3ccc(-c4cn[nH]c4)cc3n1)O2` (stereo unspecified): the inhibition is 14.4% (inactive). Next, `COc1cc(Nc2nc(NCc3cccc(C(F)(F)F)c3)c3ncn(-c4ccsc4)c3n2)cc(OC)c1OC`: 15.7% (inactive). With `Cn1c(Nc2nc(NCCN3CCOCC3)c3ncn(-c4ccccc4)c3n2)nc2ccccc21`, the inhibition is -13.6% (inactive).

In the case of `c1cnc(Nc2nc(NC3CC3)c3[nH]cnc3n2)cn1`, the inhibition was -8.13% (inactive).

With `c1nc(NC2CC2)c2[nH]c(N3CCN(Cc4ccc5c(c4)OCO5)CC3)nc2n1`, the inhibition was -10.7% (inactive). On to `CC(=O)Nc1ccc(NC(=O)c2csc(-c3c(C)nn(C)c3C)n2)cc1`, for which the inhibition was 11% (inactive). Then `c1cnc(Nc2nc(NCc3cccnc3)c3ncn(C4CCCCC4)c3n2)nc1`, with 5.63% (inactive). `c1ccc(OCCNc2cc(-c3ccccc3)ncn2)cc1`: the inhibition is -16.6% (inactive).

For `O=C(Nc1ccc(Oc2ccccc2)cc1)c1cncc(-c2ccc(C(=O)NC3CC3)cc2)c1`, the inhibition was 9.5% (inactive). Next, `COc1cc(Nc2nc(C)cc(N)n2)cc(OC)c1OC`: -5.08% (inactive); `Cc1ccccc1-c1cscc1Nc1cnn(-c2cccc(C(=O)Nc3ccc(N4CCOCC4)cc3)c2)c1`: 37.8% (active). Consider `Cn1nccc1-c1cc(F)cc(-c2ccnc(Nc3ccc(-n4cnc(N5CCOCC5)n4)cc3)n2)c1`, for which the inhibition is 21.1% (inactive).

Turning to `CC(=O)Nc1ccc(NC(=O)c2csc(N3CCC(N4CCOCC4)CC3)n2)cc1`, the inhibition was 14.1% (inactive). Then `COc1cc(-c2cn[nH]c2)ccc1C(=O)NCCc1cccs1`, with 15.3% (inactive). On to `O=C1CCCN1CCn1cnc2c(NCc3cccc(C(F)(F)F)c3)nc(N3CCN(Cc4ccc5c(c4)OCO5)CC3)nc21`, for which the inhibition was 15.8% (inactive). Next, `O=C1CCCN1CCn1cnc2c(Nc3ccc(N4CCOCC4)cc3)nc(Nc3ccccc3)nc21`: 13.9% (inactive).
